Results published in PubChem BioAssay AID760 (NMMLSC, 2007).
About 360 (0.19%) of roughly 190,000 compounds were called active. About 2% were inconclusive and are not listed. Shown is part of a subset that was picked to be rich in actives. Values without a mark were called inactive.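 Rule for the calls: active = GTP binding activity at least 20 points away from 100%, either lowered or raised; inconclusive = signal likely due to the compound's own green fluorescence; inactive = the rest.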

Each molecule was assayed against Ras-related protein Rab-2A (Canis lupus familiaris) (UniProt P61105) (assay: modulators of GTP binding to Rab2A wildtype, primary screen, biochemical, dog, bead-based flow cytometry, multiplex (AID 760;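 note: 0% = beads with excess unlabeled GTP and 100% = no-compound control corrected for plate trend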)). Conditions: GST-Rab2 wt beads, Bodipy-GTP binding, at 10 µM.
Work on `CCO/C=C1\C(=O)N(c2ccc(OCC)cc2)C(=O)c2ccccc21` yielded a GTP binding activity of 93%.
`COc1ccc(C2CC(c3cccs3)Nc3nnnn32)cc1` (stereo unspecified) gave a GTP binding activity of 98%.
Molecule `COc1cccc(CN(C)CC(=O)Nc2sc3c(c2C#N)CCC3)c1` has a GTP binding activity of 92%.
`COc1ccc(OC)c(-n2c(=S)[nH]c3cc(C(=O)N4CCCCC4)ccc3c2=O)c1` showed a GTP binding activity of 100%.
For `O=C(COC(=O)CNC(=O)c1ccccc1F)NCC(F)(F)F`, the GTP binding activity was 101%.
In the case of `CCNC(=O)COC(=O)/C=C/c1c(C)nn(Cc2cccc(OC)c2)c1Cl`, the GTP binding activity is reported as 95%.
In the case of `CCCCC(NC(=O)c1cccc(Br)c1)C(=O)O` (stereo unspecified), the GTP binding activity is reported as 93%.
For `CCOc1ccc(N2C(=O)CN(c3cccc4ccccc34)C2=S)cc1`, the GTP binding activity was 99%.
Work on `Cc1ccnc(NC(=O)CCCOc2ccccc2)c1` yielded a GTP binding activity of 97%.
`O=C(NCc1ccccc1Cl)C1CCN(S(=O)(=O)N2CCOCC2)CC1` gave a GTP binding activity of 104%.
Molecule `CCCCOc1ccc(N(CC(=O)NC(C)C)C(=O)CCC(=O)Nc2ccccn2)cc1` has a GTP binding activity of 97%.
Work on `COc1ccc(C(=O)CSc2nnnn2C)c(OC)c1` yielded a GTP binding activity of 98%.
For `COC(=O)c1ccc(/C=N/N2C(C)CCCC2C)cc1` (stereo unspecified), the GTP binding activity was 100%.
Molecule `CC(C)=CCN1CCN(Cc2ccc(Oc3ncccn3)cc2)CC1CCO` (stereo unspecified) has a GTP binding activity of 100%.
`CCOC(=O)c1sc(NC(=O)CSc2n[nH]c(CC)n2)nc1C` was tested, and the GTP binding activity was 97%.
`CCOC(=O)CN/C=C(\C#N)c1ccc(F)cc1` was tested, and the GTP binding activity was 102%.
For `COc1ccc(S(=O)(=O)N2CCOCC2)cc1C(=O)Nc1nc2ccccc2s1`, the GTP binding activity was 72% (active).
With `COc1ccc(NC(=S)NCCN2CCC(C)CC2)cc1` the GTP binding activity was 100%.
`COC(=O)c1cc2n(n1)CCCNC2=O` showed a GTP binding activity of 100%.
`CC(=O)Nc1ccc(OCCC[n+]2cccc(C(=O)[O-])c2)cc1` was tested, and the GTP binding activity was 97%.
With `CCOC(=O)c1sc(NC(=O)CSc2nc(O)c(Cc3ccccc3)c(=O)[nH]2)nc1C` the GTP binding activity was 93%.
`COc1cc(OC)c(C(=O)N2CCCC2)cc1OC` was tested, and the GTP binding activity was 98%.
Molecule `CCN(CC)N=Nc1cccc(NC(C)=O)c1` has a GTP binding activity of 95%.
For `O=C1NC2(CCCCCC2)C(=O)N1CCS(=O)(=O)Oc1ccccc1`, the GTP binding activity was 96%.
`Cc1ccnc(NS(=O)(=O)c2ccc(NC(=O)c3ccc(S(=O)(=O)N(C)C)cc3)cc2)n1` gave a GTP binding activity of 98%.
`CCN(CC)c1ccc(C(=O)c2cnc(/N=C/N(C)C)s2)cc1` showed a GTP binding activity of 95%.
For `CCOC(=O)C1(Cc2ccc(Cl)cc2)CCN(C(=O)C2=NNC(=O)CC2)CC1`, the GTP binding activity was 101%.
`COC(=O)c1ccc(NC(=S)NN2CCOCC2)cc1` gave a GTP binding activity of 99%.
Work on `CSCC(=O)N1CCCC(C(=O)c2cc(F)ccc2F)C1` (stereo unspecified) yielded a GTP binding activity of 97%.
`CC(Sc1nnnn1C1CCCCC1)C(=O)O` (stereo unspecified) showed a GTP binding activity of 101%.
`Cc1cc(CNCc2c(C(=O)N(C)Cc3ccccc3)nc3ccccn23)nn1C` was tested, and the GTP binding activity was 101%.
In the case of `CCOC(=O)c1nc(Nc2ccc(C(=O)OC)cc2)c2ccccc2n1`, the GTP binding activity is reported as 77% (active).
With `Cc1cc(=O)oc2c1c(C)nn2-c1ccc(Cl)cc1` the GTP binding activity was 100%.
With `O=S(=O)(Nc1cc(S(=O)(=O)N2CCOCC2)ccc1N1CCCC1)c1cccs1` the GTP binding activity was 98%.
With `Cc1ccc(Nc2c(F)c(F)c(F)c(F)c2C(=O)O)c(C)c1` the GTP binding activity was 131% [activator] (active).
Work on `COc1ccc(CCNC(=O)COC(=O)Cc2cc(OC)c(OC)c(OC)c2)cc1` yielded a GTP binding activity of 96%.
In the case of `CNC(=S)N1CCC(NC(=O)C(Cc2ccc(F)cc2)NC(C)=O)CC1` (stereo unspecified), the GTP binding activity is reported as 99%.
Work on `COc1c(F)c(F)c(C(=O)O)c(Nc2ccccc2C)c1F` yielded a GTP binding activity of 97%.
Work on `O=C(/C=C\c1cn(-c2ccccc2)nc1-c1cccs1)N1CCOCC1` yielded a GTP binding activity of 104%.
`COc1ccc(S(=O)(=O)N(C)C)cc1NC(=O)CSc1ncccn1` gave a GTP binding activity of 97%.
With `CN(C)CCCn1c(SCCN2C(=O)c3ccccc3C2=O)nc2ccccc2c1=O` the GTP binding activity was 95%.
`Cc1ccc(C2=NN(C(=O)COc3ncnc4ccccc34)C(c3ccco3)C2)cc1` (stereo unspecified) gave a GTP binding activity of 93%.
With `Cc1cc(C)n(CC(=O)Nc2ccc([N+](=O)[O-])cc2)n1` the GTP binding activity was 96%.
Molecule `Cc1ccc(C(=O)NN(CCC#N)C2=NS(=O)(=O)c3ccccc32)cc1` has a GTP binding activity of 95%.
Molecule `CCCn1c(N)c(C(=O)CSc2nc3ccccc3c(=O)n2-c2ccc(OC)cc2)c(=O)[nH]c1=O` has a GTP binding activity of 92%.
In the case of `O=C(Cc1ccccc1)N1CCN(S(=O)(=O)c2ccc([N+](=O)[O-])cc2)CC1`, the GTP binding activity is reported as 98%.
With `O=c1[nH]n2c(-c3ccccc3)nc(O)c2c2ccccc12` the GTP binding activity was 95%.
Work on `COc1ccc(C(=O)OCC(=O)NCC2CCCO2)cc1[N+](=O)[O-]` (stereo unspecified) yielded a GTP binding activity of 93%.
Molecule `CN1C(=O)/C(=C/C=C2\SCCN2C)OC1=S` has a GTP binding activity of 98%.
`O=C(O)/C=C/c1cn(-c2ccccc2)nc1-c1cccs1` showed a GTP binding activity of 93%.
`CS/C(=C\[N+](=O)[O-])Nc1ccc(C)cc1` gave a GTP binding activity of 100%.
In the case of `CC(=O)Nc1ccc(S(=O)(=O)Nc2nccc(/C=C/c3ccccc3F)n2)cc1`, the GTP binding activity is reported as 99%.
Molecule `CCN(CC(=O)NC(=O)NCc1ccccc1)Cc1nc2ccccc2c(=O)[nH]1` has a GTP binding activity of 101%.
`NC(=O)Cn1nc([N+](=O)[O-])nc1Oc1ccc(Br)cc1` showed a GTP binding activity of 97%.
For `CSCCNCc1cn(-c2ccc(F)cc2F)nc1-c1ccccc1C`, the GTP binding activity was 100%.
`CCOc1ccccc1N1CCN(C(=O)COc2ccc3c(C)cc(=O)oc3c2)CC1` gave a GTP binding activity of 98%.
For `CCc1ccccc1NC(=O)CSc1nnc(-c2ccncc2)o1`, the GTP binding activity was 99%.
For `Cc1ccc(NC(=O)c2ccc(S(=O)(=O)NCC3CCCO3)cc2)cc1C` (stereo unspecified), the GTP binding activity was 97%.
Work on `CCN(CC)S(=O)(=O)c1ccc(N2CCCC2)c(NS(=O)(=O)c2cccs2)c1` yielded a GTP binding activity of 94%.
Work on `Cc1cc(C)n(-c2nc(C(F)(F)F)nc3ccccc23)n1` yielded a GTP binding activity of 96%.
`CCCC(c1nnnn1C(C)(C)C)N1CCN(Cc2ccccc2)CC1` (stereo unspecified) showed a GTP binding activity of 98%.
